These results are taken from PubChem BioAssay AID1049 (The Scripps Research Institute Molecular Screening Center, 2008).

Out of some 200,000 compounds screened, about 780 (0.39%) were called active. Shown is part of a subset that was picked to be rich in actives. A number with no mark means an inactive call. Rule as the data show it: active = TR-FRET ratio above about 2000; inactive = the rest.

The experiment is described as follows: TR-FRET signal artefacts, primary screen, artefact control for PPARgamma SRC-2 agonist project, biochemical (AID 1049). Particulars: TR-FRET artefact counter-screen; at 8 µM; stronger effect = higher value.
As to `CNc1nccc(-c2ccc(Cl)cc2)c1C#N`, the TR-FRET ratio was 1580.
For `O=C(CSc1nc2c(cnn2-c2ccc(F)cc2)c(=O)[nH]1)N1CCCCCC1`, the TR-FRET ratio was 1460.
As for `CNC(=S)N1N=C(c2ccccc2)CC1c1ccc(Br)cc1` (stereo not drawn), the figure is 1990 (active); as for `CC(C)(C)N(CC#CCC(O)(c1ccccc1)C1CCCC1)CCO` (stereo not drawn), 1230.
Then `Cc1ccc(-c2csc(SCC(=O)Nc3cc(C)on3)n2)cc1`, with 1440.
On to `COC(=O)CSc1nccc(-c2cccs2)n1`, for which the TR-FRET ratio is 1880.
Regarding `COc1ccc(NC(=O)c2sc(N3CCOCC3)nc2-c2ccccc2)c(OC)c1`, the TR-FRET ratio was 1580.
Then `COc1ccc(/C(O)=C2/C(=O)C(=O)N(c3nc(C)c(C)s3)C2c2ccco2)cc1` (stereo not drawn), with 2180 (active).
Then `O=C1NC(c2cccc(Cl)c2)Nc2ccccc21` (stereo not drawn), with 1540; and `COc1cc2c(cc1O)C(SC)=NC(C)(C)C2`, with 1660; and `Nc1c(NCCc2ccccc2)c2ccccc2oc1=O`, with 1500.
As for `Cc1ccc(-n2[nH]c(C)c(/C=N/N3C(=O)c4cccc5cccc(c45)C3=O)c2=O)cc1`, the figure is 1510.
`O=C(Nc1cccc(CCc2ccccn2)c1)c1ccc(Cl)cc1`: the TR-FRET ratio is 1410.
Then `O=S(=O)(/N=C(/Nc1ccccc1)c1ccccc1)c1cccs1`, with 1640; and `C/C=C(\C)C(=O)NCCN1C2=NC[C@H](Cc3ccc(O)cc3)N2C[C@@H]1Cc1ccc(OC)cc1`, with 1390; and `C=CCNC(=O)CSc1nc2sc(C)c(C)c2c(=O)[nH]1`, with 1430.
Then `Cc1ccc(/C=N\n2c(-c3ccccc3)n[nH]c2=S)s1`, with 1450; and `Cc1cc(C)c2c(c1)cc(C)c1nnc(SCC(=O)Nc3cc(C)on3)n12`, with 1970 (active).
As for `C/C(=N\N1CCN(Cc2ccc(C)cc2)CC1)c1ccco1`, the figure is 1400.
In the case of `CCN(CCn1cccn1)Cc1cn[nH]c1-c1ccc(OC)cc1F`, the TR-FRET ratio was 1510.
As to `COc1ccc(C2CC(c3ccccc3)=NN2C(=O)COC(=O)COc2ccccc2)cc1` (stereo not drawn), the TR-FRET ratio is 1620.
As to `CCOC(=O)c1c(NC(=O)CNC2CCCc3ccccc32)sc(C(N)=O)c1C` (stereo not drawn), the TR-FRET ratio was 2030 (active).
As for `Cc1cccc(OCc2nnc(SCC(=O)N3CCN(C(=O)c4ccco4)CC3)n2C)c1C`, the figure is 1760; as for `O=C(COC(=O)c1c2c(nc3ccccc13)/C(=C\c1cccs1)CCC2)Nc1ccccc1Cl`, 1590.
`Cc1ccc(NC(=O)COc2ccc(-n3ccnc3)cc2)cc1Cl`: the TR-FRET ratio is 1510.
Then `Cc1ccccc1-c1n[nH]c(=S)n1/N=C/c1ccc(-c2ccccc2Br)o1`, with 2460 (active).
Then `CCOC(=O)c1sc(NC(=O)CSc2n[nH]c(CC)n2)nc1C`, with 1730.
As for `COc1ccc(-c2csc(Cc3nc(O)cs3)n2)cc1`, the figure is 1650; as for `CCOc1ncccc1C(=O)OCC(=O)NC1CC1`, 1600.
As to `CCOc1ccc(CCNC(=O)CSc2cc(=O)n(C)c3ccc(Cl)cc23)cc1OCC`, the TR-FRET ratio was 1900.
For the compound `O=C(CSc1cccc2cccnc12)N/N=C/c1cccnc1`, the TR-FRET ratio is 2120 (active).
With `OCC1(CCc2ccccc2)CCN(Cc2ccc3nsnc3c2)CC1`, the TR-FRET ratio is 2040 (active).
Then `CC(=O)Nc1ccc(S(=O)(=O)Oc2ccc(/C=N/N=C3/NC(=O)C(CC(=O)O)S3)cc2)cc1` (stereo not drawn), with 1610; and `COC(=O)c1ccc(-c2noc(CN(Cc3ccccn3)CC3CCCO3)n2)cc1` (stereo not drawn), with 1700; and `CC(=O)N1c2ccccc2N(Cc2ccc([N+](=O)[O-])cc2)C(=O)C1(C)C`, with 1510.
Then `Cc1cc(C)nc(/N=C2\NC(=O)CC(C(=O)O)N2c2ccc(Cl)cc2Cl)n1` (stereo not drawn), with 1590; and `COc1ccc(CSc2nc(N3CCOCC3)c3c(c2C#N)CC(C)(C)OC3)cc1`, with 1500.
`COc1cc(OC)cc(C(=O)Nc2ccc(S(=O)(=O)Nc3cc(C)on3)cc2)c1`: the TR-FRET ratio was 1400.
For the compound `CCN(CC)CCCNC(=O)c1cc(-c2cccc(Cl)c2)on1`, the TR-FRET ratio was 1610.
Consider `CCOC(=O)c1ccc(NC(=O)c2cc(=O)[nH]c3ccccc23)cc1`, for which the TR-FRET ratio was 1510.
Then `Cc1cc(NC(=O)CSc2nnc(Nc3ccccc3F)s2)no1`, with 1500; and `Cc1ccc(C)c(-n2cc(CN3CCN(C(=O)c4ncn[nH]4)CC3)c(-c3ccccc3)n2)c1`, with 1390.
Then `COc1cccc(NC(=S)N(Cc2ccc(C)cc2)Cc2ccccn2)c1`, with 1700; and `O=C(CSCc1ccccc1)N1CCc2ccccc21`, with 1410.
`COc1cc(C=O)c(Br)cc1OCC(=O)NCc1ccccc1`: the TR-FRET ratio is 1530.
Take `Cc1ccc(CN2CCN(Cc3ccc(OCCO)cc3)CC2CCO)o1` (stereo not drawn): the TR-FRET ratio is 1600.
On to `Cc1ccc2nc(-c3cccc(Br)c3)cc(C(=O)Nn3cnnc3)c2c1`, for which the TR-FRET ratio was 1400.
Then `CCCOc1ccc(C2C(C(=O)c3ccc(C)o3)=C(O)C(=O)N2CCCn2ccnc2)cc1` (stereo not drawn), with 2170 (active); and `CCN(CCn1cccn1)Cc1nc(-c2ccc(C(=O)OC)cc2)no1`, with 1990 (active).
Then `CCCn1c(N)c(C(=O)CSc2nc3ccccc3c(=O)n2-c2ccc(OC)cc2)c(=O)[nH]c1=O`, with 1480; and `COc1cc2c(cc1OC)C(Nc1ccc(S(N)(=O)=O)cc1)=NC(C)(C)C2`, with 2460 (active).
With `CCOC(=O)c1sc(NC(=O)COc2ncnc3ccccc23)c(C(=O)OCC)c1C`, the TR-FRET ratio was 1580.
With `COc1cc(C2C(C(=O)c3ccc(C)o3)=C(O)C(=O)N2Cc2cccnc2)ccc1O` (stereo not drawn), the TR-FRET ratio was 1570.
Then `Cc1cc([N+](=O)[O-])nn1CCCC(=O)Nc1cccnc1Cl`, with 1580.
Then `CCCOc1ccc(N/C=C/C(=O)C(C)(C)C)cc1`, with 1530; and `CCCCCC(O)c1cccc(OCc2ccc3ccccc3n2)c1` (stereo not drawn), with 1460.
Then `CC(C)(C)NC(=O)C(=O)NN=C1CCCCCCC1`, with 1240.
Turning to `COc1ccccc1C1/C(=C(/O)c2ccc(OC(C)C)cc2)C(=O)C(=O)N1c1cc(C)on1` (stereo not drawn), the TR-FRET ratio is 1930.
As to `C=CCn1c(-c2sc(-c3ccccc3)nc2C)n[nH]c1=S`, the TR-FRET ratio was 1590.
Then `Cc1cc(=O)n2[nH]c(-c3sccc3-n3c(C)ccc3C)cc2n1`, with 1620; and `CC(O)c1cccc(NC(=O)Cc2cccc3ccccc23)c1` (stereo not drawn), with 1490.
`NC(=NC(=O)c1ccccc1)N1CCOCC1`: the TR-FRET ratio is 1360.
As for `CCn1c(=O)cc(SCC(=O)NCCC2=CCCCC2)c2ccccc21`, the figure is 1870.
With `C/C(CC(=O)NC(C)(C)C)=N\NC(=O)c1ccco1`, the TR-FRET ratio is 1540.
As for `NC1=NC(=O)C(Cc2cccc(Cl)c2)S1` (stereo not drawn), the figure is 1490; as for `O=C(Nc1ccc2oc(-c3ccccc3F)nc2c1)c1ccco1`, 1310.
Then `CC(NC(=S)Nc1ccc(S(N)(=O)=O)cc1)c1ccc2c(c1)OCO2` (stereo not drawn), with 1640.
For `O=C(COC(=O)/C=C/c1cccc(Cl)c1)NCCc1ccccc1`, the TR-FRET ratio was 1440.
As for `O=C(CSc1c2c(nc3ccc(Cl)cc13)CCCC2)NCc1ccco1`, the figure is 2000 (active); as for `COCCNC(=S)N/N=C/c1c(C)[nH]c2ccccc12`, 1410.
As for `COc1cccc(CN2CCNC(=O)C2CC(=O)N(C)CCc2ccccn2)c1` (stereo not drawn), the TR-FRET ratio is 1620.
Then `CCCOc1ccc(NC(=O)C2OC3OC(C)(C)OC3C3OC(C)(C)OC23)cc1` (stereo not drawn), with 1480; and `CCOc1ccc(N2CC(C(=O)NCCN3C(=O)S/C(=C\c4cccnc4)C3=O)CC2=O)cc1` (stereo not drawn), with 1470; and `O=C(c1cc2sccc2n1Cc1ccc(F)cc1)N1CCc2ccccc21`, with 2950 (active).
As for `Cc1cc(OCCN2CCCC2)cc(C(C)C)c1`, the figure is 1530; as for `CC(NC(=O)COC(=O)c1cc(=O)[nH]c2ccccc12)c1ccccc1` (stereo not drawn), 1810; as for `Cn1c(-c2sccc2OCc2cccc(C(F)(F)F)c2)n[nH]c1=S`, 1690.
With `O=C(CSCc1ccc(Cl)cc1)N1CCCCC1`, the TR-FRET ratio is 1510.
Then `COc1cc(OC)cc(C(=O)Nc2ccc(-c3nc4ccccc4o3)c(O)c2)c1`, with 2300 (active); and `CC(Sc1nnnn1C)C(=O)NC(=O)NC1CCCCC1` (stereo not drawn), with 1580; and `C/C=N/NC(=O)CCCC(=O)N/N=C/C`, with 1590.
Then `Brc1ccc(C2CC(c3ccccc3)=Nc3ccccc3N2)cc1` (stereo not drawn), with 1550; and `O=C(O)/C=C/c1ccc(OCCCF)cc1`, with 1530; and `Cc1cc2ccccc2n1CCC(=O)O`, with 1790.
Then `Cc1cc(OCCCN2CCN(Cc3ccccc3)CC2)ccc1[N+](=O)[O-]`, with 2000 (active); and `CC(=O)c1sc2nc(SCC(=O)N3CCCCC3)[nH]c(=O)c2c1C`, with 1990 (active).
Take `CCN(CC)CCCNC(=O)CCc1ccccc1`: the TR-FRET ratio was 1550.
Take `c1ccc(CSc2ncnc3c2sc2nc(N4CCOCC4)c4c(c23)CCCC4)cc1`: the TR-FRET ratio is 2910 (active).
Then `N#CC1(NC(=O)COc2ccc3oc4ccccc4c3c2)CCCCC1`, with 1590.
Then `CN(C)/C=C(/C(=O)c1ccccc1)S(=O)(=O)c1ccc(Cl)cc1`, with 1390; and `Cc1ccc(-c2nc(-c3cccnc3)sc2CC(=O)Nc2ccc(C)c(Cl)c2)cc1`, with 2240 (active).
As for `CN(C)S(=O)(=O)c1cccc(NC(=O)COC(=O)/C=C/c2cccs2)c1`, the figure is 1590; as for `C/C(=N\OCC(=O)Nc1ccc(Br)cc1)c1cccs1`, 1350.
Turning to `O=C1NC(c2ccccc2)=NC1(Nc1ccccn1)C(F)(F)F` (stereo not drawn), the TR-FRET ratio is 1690.
As for `C/C(N)=C(/C#N)C(=O)COC(=O)c1cc(-c2ccccc2)nc2ccc(Br)cc12`, the figure is 1540.
As for `N#Cc1c(-c2ccc(Cl)cc2)c2c([nH]c1=S)CCCC2`, the figure is 2030 (active); as for `Cc1nc(-c2ccccc2)sc1C(=O)/C=C/c1ccccc1`, 1450; as for `CC(=O)c1cccc(CN2CCC(CO)(Cc3ccccc3)CC2)c1`, 1590.
